Measured values taken from PubChem BioAssay AID624331 (National Center for Advancing Translational Sciences (NCATS), 2012).
Inconclusive results are not listed. The source made the active and inactive calls. Calls come from the whole dose curve; as a rule, active = well fitted activation curve with a large enough effect; inconclusive = small, poorly fitted or top-dose-only effect; inactive = no such curve, though single readings can be large or run the other way.

assay: qHTS assay for re-activators of p53 using a Luc reporter: Hit Validation with no p53 Expressed; conditions: p53-null cells, luciferase reporter counter-screen; series mostly up to 46.1 µM; activity change, positive = activation: at the top concentration; for activity change, positive = activation: 0% is about no effect
Method in brief: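 Counter-screen of primary hits in a cell line not transfected with p53, in Opti-MEM with 10% FBS; compounds at several concentrations (10 mM stock, 1:5; top 46.1 µM in well), 24 h at 37 deg C, 5% CO2. Luminescence read after 10 min with Amplite reagent.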
Potency is the fitted concentration of half-maximal effect.

SMILES | activity change, positive = activation | Potency
Cc1ccc(C(=O)Nc2ccn(C)n2)cc1 | 1.22% (inactive) | –
COc1ccc(C(=O)C(CN2CCCC2)c2ccccc2)cc1 (stereo not given) | -66% (inactive) | –
Cc1ccc2oc(-c3ccc(C)c(NC(=S)NC(=O)c4cccs4)c3)nc2c1 | 11.3% (inactive) | –
Cc1cccc(-n2c(C)cc(C(=O)NC3CCCCC3)c2C)c1 | 47.2% (inactive) | –
O=C(Nn1c(SCc2ccc([N+](=O)[O-])cc2)nc2ccccc2c1=O)c1ccc(F)cc1 | 24.3% (inactive) | –
CCN(CC)C(=O)CNC(=S)N(CCCN1CCOCC1)Cc1cccs1 | 0.343% (inactive) | –
Fc1ccc(CCNC(=S)Nc2ccc(F)cc2)cc1 | -12.1% (inactive) | –
CCOc1ccc2c(c1)C(=NNC(=O)c1ccncc1)c1cc(OCC)ccc1-2 | -13% (inactive) | –
CCC(Sc1nc2ccccc2c(=O)n1CCN1CCOCC1)C(=O)NCc1cccnc1 (stereo not given) | -26.9% (inactive) | –
c1cnc2c(OCc3nc4ccccc4[nH]3)cccc2c1 | 89.4% (inactive) | –
COc1ccc(CCC(=O)Nc2ccc(-c3noc(-c4ccc(OC)c(OC)c4)n3)cc2)cc1 | 10.6% (inactive) | –
S=c1[nH]nc(-c2ccco2)n1Cc1ccccc1 | 37.8% (inactive) | –
COc1cc(C(=S)N2CCOCC2)ccc1OC(=O)c1ccccc1C | 29.9% (inactive) | –
O=C(N/N=C(\c1ccccc1)c1cccnc1)c1cccc(F)c1 | 53.8% (inactive) | –
CS(=O)(=O)c1ccc2nc(NC(=O)CCNC(=O)c3ccccc3Cl)sc2c1 | 80.4% (inactive) | –
O=C(CCN1C(=O)NC2(CCCC2)C1=O)Nc1ccc(-c2nc3ccccc3s2)cc1 | – | 2.31 µM (active)
CCc1ccc2[nH]c(=O)c(CN(CCN3CCCC3)C(=O)NC3CCCCC3)cc2c1 | -34.5% (inactive) | –
CN(C)CCN(CC1CCCN(Cc2ccccc2F)C1)C(=O)c1ccc(F)cc1 (stereo not given) | 17.2% (inactive) | –
Cc1nnc(SCC(=O)N2CCOCC2)c2ccccc12 | 2.29% (inactive) | –
CCOc1ccc(NC(=O)c2cnsn2)cc1 | -11.8% (inactive) | –

SMILES | activity change, positive = activation | Potency
O=C(Nc1ccc(CN2CCOCC2)cc1)c1cc2ccccn2n1 | 9.72% (inactive) | –
CCOc1ccc(OCc2cccc(C(=O)N3CCCC3)c2)cc1 | 0.911% (inactive) | –
C/C(CC(C)C)=N\NC(=O)Nc1ccccc1 | -0.197% (inactive) | –
O=C(CSc1nnc(-c2ccc3c(c2)OCCO3)o1)N1CCCC1 | 21.1% (inactive) | –
Cc1cccc(-c2noc(CCC(=O)N3CCN(c4cc(C)ccc4C)CC3)n2)c1 | -1.43% (inactive) | –
COCC(=O)Nc1nnc(COc2ccccc2)s1 | 31.1% (inactive) | –
Clc1ccc(OCc2nc(-c3ccccn3)n[nH]2)cc1 | 7.13% (inactive) | –
Cc1ccc(CCc2nnc(SCC(=O)Nc3cccc(Cl)c3)n2-c2ccccc2)o1 | -44.2% (inactive) | –
c1nc(C2CCCCC2)cc2cc3c(cc12)OCO3 | 34.3% (inactive) | –
Cc1cccc(-n2c(C)cc(/C=N\NC(=O)c3cccs3)c2C)c1 | 32.6% (inactive) | –
COc1ccc(C(=O)N/N=C(\C)c2ccccn2)cc1OC | -5.69% (inactive) | –
Cn1c(CCN2CCCCC2)nc2cc(NC(=O)Nc3ccccc3)ccc21 | -15.9% (inactive) | –
C=CCNc1ncnc2c1cnn2-c1ccc(Cl)cc1 | 55.5% (inactive) | –
Cc1ccc2oc(C(=O)Nc3cc(C)on3)c(C)c2c1 | – | 9.2 µM (active)
O=C(Nc1ccc(OC(F)(F)F)cc1)c1cnc2n(c1=O)CCS2 | -11% (inactive) | –
Cc1cc(CC(C)C)n(-c2nc3ccccc3c(=O)n2OCC(N)=O)n1 | -1.66% (inactive) | –
COC(=O)c1ccc(/C=C/c2ccc3cccc(OC(C)=O)c3n2)cc1 | 14.5% (inactive) | –
CC(=O)c1ccc(N2Cc3ccccc3C2=NC(=O)c2cccs2)cc1 | – | 10.3 µM (active)
Cc1ccc(-c2nnc(SCc3ccccc3F)o2)cc1 | 36.2% (inactive) | –
Cc1cccc(C(=O)OCC(=O)N2CCCCCC2)c1O | 55.7% (inactive) | –
